Records with an inconclusive call do not appear. A call without a number means that no potency is given here. A number with no mark means an inactive call. Active and inactive are the calls of the source. The call rests on the fitted dose curve.
Target: Beta-2 adrenergic receptor (Homo sapiens) (UniProt P07550)
Experiment: Adrenergic beta2 receptor (ADRB2) small molecule agonists, cell-based qHTS assay (AID 1963593);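 further: CHO cells stably overexpressing human ADRB2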
In short: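 CHO cells stably over-expressing ADRB2 were plated overnight at 37C, then dosed with compounds plus a stimulation mix containing 100uM IBMX and 25uM Ro-20-1724 for 0.5hr at room temperature. cAMP was measured by HTRF competition, 1hr.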

Sequence of Beta-2 adrenergic receptor (Homo sapiens) (P07550 whole entry, looked up): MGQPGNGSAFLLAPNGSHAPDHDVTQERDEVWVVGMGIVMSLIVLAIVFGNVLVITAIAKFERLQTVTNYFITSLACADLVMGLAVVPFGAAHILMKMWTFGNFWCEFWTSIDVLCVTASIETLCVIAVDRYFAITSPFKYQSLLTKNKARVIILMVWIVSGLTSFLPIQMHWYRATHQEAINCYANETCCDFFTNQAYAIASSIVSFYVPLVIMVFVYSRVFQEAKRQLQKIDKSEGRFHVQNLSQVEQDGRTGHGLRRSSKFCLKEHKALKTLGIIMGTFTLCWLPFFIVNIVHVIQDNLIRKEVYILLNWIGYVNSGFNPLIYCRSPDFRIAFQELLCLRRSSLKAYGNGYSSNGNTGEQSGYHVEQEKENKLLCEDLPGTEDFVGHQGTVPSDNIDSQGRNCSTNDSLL

Compound | Potency | activation
CO/N=C(\C(=O)O)c1csc(NC(=O)CCl)n1 | inactive | –
N=C1N=C(N)c2ccccc21 | inactive | –
CNCc1ccccc1 | inactive | –
CCOC(=O)C1CC(=O)C(=C(O)C2CC2)C(=O)C1 (stereo not given) | inactive | –
O=C1c2cccc(O)c2C(=O)c2c(O)cc(CO)cc21 | inactive | –
C[C@]12CCC(=O)C=C1CC[C@@H]1[C@@H]2CC[C@@]2(C)[C@H]1CC[C@]2(O)C(=O)CO | inactive | –
CCCCC(CC)COC(=O)COc1ccc(Cl)cc1Cl (stereo not given) | inactive | –
COC[C@H](c1ccc(C(F)(F)F)cc1)N1CCN(C2(C)CCN(C(=O)c3c(C)ncnc3C)CC2)C[C@H]1C | inactive | –
O=C(CO)[C@@H](O)[C@H](O)[C@@H](O)CO | inactive | –
Cc1ccc(S)cc1 | inactive | –
Cc1ccsc1C(=CCCN1CCC[C@@H](C(=O)O)C1)c1sccc1C | inactive | –
Cc1nc(C2CCCCC2)c(-c2ccc(S(N)(=O)=O)c(F)c2)o1 | inactive | –
CC1CCc2cc(F)cc3c(=O)c(C(=O)O)cn1c23 (stereo not given) | inactive | –
CCCCc1ccc2c(n1)[C@@H](c1ccc(OC)cc1C[C@H](C)C(=O)O)[C@H](C(=O)O)[C@H]2c1ccc2c(c1)OCO2 | inactive | –
Oc1cn2c(n1)Nc1ccc(Cl)c(Cl)c1C2 | inactive | –
c1ccc(SSc2ccccc2)cc1 | inactive | –
CNc1c2c(nn1C)CCCC2 | inactive | –
CCC(Cc1ccccc1)(C(=O)c1ccc(N2CCOCC2)cc1)N(C)C (stereo not given) | inactive | –
C=CCOc1nc(OCC=C)nc(OCC=C)n1 | inactive | –
CO[Si](OC)(OC)OC | inactive | –
CCCCOCCOC(=O)COc1ccc(Cl)cc1Cl | inactive | –
COC(=O)c1ccc(NC(C)=O)cc1OC | inactive | –
CCCN(CCC)CCc1cccc2c1CC(=O)N2 | inactive | –

Compound | Potency | activation
CCC(C(=O)OCCN(CC)CC)c1ccccc1 (stereo not given) | inactive | –
O=C(CCN1CCC(c2ccccc2)C1)c1ccc2c(c1)OCCO2 (stereo not given) | inactive | –
O=C(N[C@@H](Cc1ccccc1)[C@@H](O)C(=O)N1C[C@@H](O)[C@@H](O)C1)c1cc2cc(Cl)ccc2[nH]1 | inactive | –
C[N+]1(CC2COC(c3ccccc3)(c3ccccc3)O2)CCCCC1 (stereo not given) | inactive | –
C=COCCCCO | inactive | –
O=C1c2ccccc2C(=O)C1(O)O | inactive | –
Cc1ccccc1CCO | inactive | –
O=C(O)c1ccc2cc(O)ccc2c1 | inactive | –
CCOC(=O)OCC/C(SC(=O)OCC)=C(\C)N(C=O)Cc1cnc(C)nc1N | inactive | –
CC(C)=CCC[C@@](C)(O)[C@H]1CC=C(C)CC1 | inactive | –
CCN1CCCC1CN (stereo not given) | inactive | –
CCCCCCC/C=C/C=O | inactive | –
C[N+]1(C)CCCC(OC(=O)C(O)(c2ccccc2)c2ccccc2)C1 (stereo not given) | inactive | –
CCCCCCCCc1ccc(S(=O)(=O)O)cc1 | inactive | –
CCCCCCCCCCCCN1CCOCC1 | inactive | –
CC/C=C\CC/C=C/C(OCC)OCC | inactive | –
c1ccc(CC2=NCCN2)cc1 | inactive | –
C[C@@H]1CN(CCCn2c3ccccc3c3ccccc32)C[C@H](C)N1 | inactive | –
CN1CCN(CC(=O)N2c3ccccc3C(=O)Nc3cccnc32)CC1 | – | -0.465% [at 8.39 µM]
Cc1ccc2c(c1)C(=O)c1ccccc1C2=O | inactive | –
O=C(Nc1cccc(C2=NCCN2)c1)Nc1cccc(C2=NCCN2)c1 | inactive | –
C1=C\CC/C=C\CC/1 | inactive | –

From PubChem BioAssay (Tox21)
